Pf Dd2 growth – qHTS Primary assay for Inhibitors of Plasmodium falciparum Dd2 growth in vitro. P. falciparum Dd2 growth, SYBR Green, 72 h. Potency, µM (series often up to 28.9 µM), inactives show top-dose activity, negative = inhibition, hits mostly inhibitors. 120,000 compounds, 4.3% hits. AID 1347417, 2020; active = well fitted inhibition curve with a large enough effect;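 also: plate controls were DMSO vehicle for no effect and reference drug for full effect; nearly all actives have a fitted effect of over 65% in size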
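Infected erythrocytes (Dd2, 0.3% parasitemia, 2.5% hematocrit final) are added to compound in RPMI-1640/Albumax II medium, grown 72 h at 37C in low oxygen, then lysed with saponin/Triton-X containing SYBR Green and read by fluorescence.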
* = called active by the depositor; i = inactive; [ ] = dose if it differs, or a comment. The entries come from a sample that favours hits as a whole. Potency is read from the fitted curve at half-maximal effect.

SMILES	Pf Dd2 growth
CCn1c(CN2CCOCC2)nc2cc(NC(=O)c3cc(OC)c(OC)c(OC)c3)ccc21	-16%
Cc1nc(N2CCC(C(=O)NCc3ccccc3Cl)CC2)cc(C(F)(F)F)n1	-8%
CCOCc1cc(CN2CCN(c3cccc(C(F)(F)F)c3)CC2)c(O)c2ncccc12	2.8µM*
CCc1ccccc1NC(=O)c1sc(-n2nc(C)c(Cc3ccc4c(c3)OCO4)c2C)nc1C	4µM*
CCN(CC)C(=O)N1CC(Oc2ccc(-c3nc(C)no3)cc2)C1	37%[5.79 µM]
Cc1cc(-c2ccc(C)c(S(=O)(=O)N3CCCC(C)C3)c2)on1 (stereo not given)	28%
O=C(Cn1cccc1-c1nc(-c2ccccc2)no1)NCc1ccc(F)cc1Cl	i
O=C(c1cnc2sccn2c1=O)N1CCn2nc(C(O)C3CC3)cc2C1 (stereo not given)	-6%
Cn1ccnc1CN1C(=O)CO[C@H]2CN(C(=O)c3ccccn3)C[C@H]21	27%[44.1 µM]
Cc1ccc(C(=O)Nc2ccccc2)cc1S(=O)(=O)N1CCCC1	-20%
CCCN1CCCCC12Cc1ccccc1CN(C(=O)CCCC(=O)O)C2 (stereo not given)	5%
Cc1ncc2c(c1CNC(=O)c1cccc(OC(F)F)c1)CCNC2	-12%
O=C(Cn1nc2c(cc1=O)CCCC2)N1CCN(c2ccc(C(F)(F)F)cn2)CC1	6%
CCOC(=O)C[C@@H]1C[C@@H](C(C)C)[C@H](CNC(=O)c2ccc(C#N)cc2)C=C1C	i
Cn1cncc1-c1nnc([C@H]2CCN(Cc3cccc(C#N)c3)C2)o1	-9%[44.1 µM]
COc1ccccc1CN1CCC2(CC1)COCCN2C(=O)OCc1ccccc1	-7%[44.1 µM]
Cc1cc(C)n(-c2nnc(Nc3ccc(C(C)C)cc3)c3ccccc23)n1	6%
Cc1cccc(NC(=O)N2CCc3c(c4ccccc4n3C)C2)c1C	i
CCOc1cccc2cc(-c3nc4ccc(C(=O)O)cc4[nH]3)c(=O)oc12	484%[5.79 µM]
Cc1noc(C)c1CN1CCc2nc(C(=O)Nc3cccc(C(F)(F)F)c3)oc2CC1	13µM*
Cc1noc(C)c1CCC(=O)N1CCCC(CCc2cccc(F)c2)C1 (stereo not given)	-18%
Cc1nn(CC(=O)NCCc2cscn2)c(=O)n1CCc1ccccc1	-12%
Cc1cc(Cl)ccc1OCC(=O)N1CCC(c2nc3ccccc3o2)CC1	21%
CCOc1ccc(NC(=O)c2cc3cc4cc(OC)ccc4nc3s2)cc1	-2%
Cc1nc(C)c(C(=O)N[C@@H]2CN(Cc3cccnc3)C[C@H]2CN(C)C)s1	i
SMILES	Pf Dd2 growth
CCOC(=O)c1cc(S(=O)(=O)N2CCN(c3cccc(OC)c3)CC2)[nH]n1	-17%
COc1ccc(C)cc1NC(=O)C(Cc1ccccc1)NS(=O)(=O)c1ccc(Br)s1 (stereo not given)	-20%
O=C(c1cc(C2CC2)[nH]n1)N1CC(F)(F)C[C@H]1c1nc(C2CC2)no1	i
CCS[C@H]1CCN2C(=O)c3cc(-c4ccccc4)ccc3NC(=O)[C@H]12	11µM*
O=C(NC1CCCC1)C1c2ccccc2C(=O)N(Cc2ccccc2)C12CCCC2 (stereo not given)	-26%
COC[C@@H]1CN(Cc2c(OC)cccc2OC)C[C@H]1c1ccncc1	4.5µM*
CCC(NC(=O)Nc1ccc(OC)c(OC)c1)c1c(-n2cccc2)sc2c1CCN(C)C2 (stereo not given)	-3%
COc1ccc2c(c1)C=C(CN1CCC(CO)(Cc3ccccc3Cl)CC1)CO2	8.9µM*
CN(C(=O)CSc1nnc(-c2ccc([N+](=O)[O-])cc2)o1)C1CCCCC1	23%
CCc1cc2c(cc3c(=O)n(CC(=O)NCCc4ccc(OC)cc4OC)nc(CC)n32)s1	20%
COc1ccc(CN2C(=O)[C@@H]3C[C@@H](CN3C)Oc3ccccc32)cc1	i
COc1ccc(NC(=O)c2cc3c(=O)n(Cc4cccnc4)ccc3nc2C)cc1Cl	-12%
CC(C)(C)OC(=O)N1CCC(c2c(C(=O)Nc3cccc(C(F)(F)F)c3)cnn2-c2ccc(F)cc2F)CC1	11µM*
COc1ccc(NC(=O)c2cc(S(=O)(=O)N3CCCC3)ccc2OC)cc1	7%
COc1ccc(OC)c(NC(=O)Cn2c(=O)oc3cc(S(=O)(=O)NCc4ccccc4)ccc32)c1	i
COc1ccc(NC(=O)c2ccc3c(c2)NC(C)(COc2ccc4[nH]ccc4c2)CO3)cn1 (stereo not given)	-26%
Cc1nc(N2CCCC2)ncc1C(=O)NCc1cccc(Cl)c1	13%
CCOc1ccc(C(=O)N2C[C@@H](COC)[C@H](C(N)=O)C2)cc1	-1%
Cc1ccc(C)c(NC(=O)CSc2nccn2-c2cccc(C)c2C)c1	3.5µM*
